# According to the supplement of paper PMC10849652:
# The full data set covers some 7,900 targets. This sample favours those with a hit. About 0.6% of all pairs of compound and target were hits. Values without a mark were called inactive.
# Key:
# Assay in all cases: log2 fold change, soluble protein after heating vs DMSO (PISA); higher = thermal stabilisation; K562 cells, 10 uM, 30 min; active = over 0.2 and 3.5 SD of the protein, either way, in both replicates (recomputed)
# [1] = compound: CC1=C(C=C(C=C1)NC(=O)C2=CC(=CC=C2)C(C)(C)C#N)NC3=CC4=C(C=C3)N=CN(C4=O)C
# Summary of the method: (§1)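 Values are thermal stability changes relative to control samples and are taken from duplicates. They are stated as log2 fold changes. Before quantification by TMTpro 16plex LC-MS/MS with equalised channel sums, K562 cells at 2×10^6 cells/mL were treated with 10 μM compound for 30 min, heated in aliquots for 3 min across 48°C-58°C, pooled, extracted in PBS with 0.5% NP-40 at 4°C, and centrifuged at 21,000xg for 90 min to give the soluble supernatant.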
# [2] = compound: CC1=C(C=C(C=C1)NC(=O)C2=CC(=CC=C2)N(C)C)NC(=O)C3=CC=C(C=C3)O
# Summary of the method: as §1
# [3] = compound: CC1=CC=C(C=C1)SC2=C3C=C(SC3=CN=C2)C(=O)N
# Summary of the method: as §1
# [4] = compound: CC1=NC(=CC=C1)C2=C(N=C(N2)C(C)(C)C)C3=CC4=NC=CN=C4C=C3
# Summary of the method: as §1
# Nexturastat A = compound: CCCCN(Cc1ccc(C(=O)NO)cc1)C(=O)Nc1ccccc1 [Nexturastat A]
# Summary of the method: as §1
# vemurafenib = compound: CCCS(=O)(=O)Nc1ccc(F)c(C(=O)c2c[nH]c3ncc(-c4ccc(Cl)cc4)cc23)c1F [vemurafenib]
# Summary of the method: as §1
# [5] = compound: CCCS(=O)(=O)Nc1ccc(F)c(C(=O)c2c[nH]c3ncc(Cl)cc23)c1F
# Summary of the method: as §1
# [6] = compound: CCCc1cc(C)[nH]c(=O)c1CNC(=O)c1cc(-c2ccnc(N3CCN(C)CC3)c2)cc2c1cnn2C(C)C
# Summary of the method: as §1
# givinostat = compound: CCN(CC)Cc1ccc2cc(COC(=O)Nc3ccc(C(=O)NO)cc3)ccc2c1 [givinostat]
# Summary of the method: as §1
# barasertib = compound: CCN(CCCOc1ccc2c(Nc3cc(CC(=O)Nc4cccc(F)c4)[nH]n3)ncnc2c1)CCOP(=O)(O)O [barasertib]
# Summary of the method: as §1
# [7] = compound: CC[C@@H]1C(=O)N(C)c2cnc(Nc3ccc(C(=O)NC4CCN(C)CC4)cc3OC)nc2N1C1CCCC1
# Summary of the method: as §1
# volasertib = compound: CC[C@@H]1C(=O)N(C)c2cnc(Nc3ccc(C(=O)N[C@H]4CC[C@H](N5CCN(CC6CC6)CC5)CC4)cc3OC)nc2N1C(C)C [volasertib]
# Summary of the method: as §1
# [8] = compound: CC[C@H](C)N1C=C(C2=C(C=C(C=C21)C3=CN=C(C=C3)N4CCNCC4)C(=O)NCC5=C(C=C(NC5=O)C)C)C
# Summary of the method: as §1
# epoxomicin = compound: CC[C@H](C)[C@@H](C(=O)N[C@@H]([C@@H](C)O)C(=O)N[C@@H](CC(C)C)C(=O)[C@]1(CO1)C)NC(=O)[C@H]([C@@H](C)CC)N(C)C(=O)C [epoxomicin]
# Summary of the method: as §1
# [9] = compound: CCn1c(C(=O)N(C2CC2)C2CC2)cc2c3c(ncn3C)c(Nc3cc(C)n(C)n3)nc21
# Summary of the method: as §1
# [10] = compound: CCn1cc(-c2ccnc3[nH]c(-c4cccc(CN(C)C)c4)cc23)c(-c2ccc(NC(=O)N(C)C)cc2)n1
# Summary of the method: as §1
# [11] = compound: CN(C)CC(=O)Nc1ccc2[nH]c(=O)c3ccccc3c2c1
# Summary of the method: as §1
# rosiglitazone = compound: CN(CCOC1=CC=C(C=C1)C[C@H]2C(=O)NC(=O)S2)C3=CC=CC=N3 (racemic) [rosiglitazone]
# Summary of the method: as §1
# [12] = compound: CN1C2=C(C3=C1C(=O)N(N=C3)CC4=CC(=CC=C4)N)SC(=C2)S(=O)C
# Summary of the method: as §1
# [13] = compound: CN1CCC(CNc2ccc3ncc(-c4cccc(OC(F)(F)F)c4)n3n2)CC1
# Summary of the method: as §1
# Chain of UniProt Q9NW64 (Q9NW64 whole entry, looked up): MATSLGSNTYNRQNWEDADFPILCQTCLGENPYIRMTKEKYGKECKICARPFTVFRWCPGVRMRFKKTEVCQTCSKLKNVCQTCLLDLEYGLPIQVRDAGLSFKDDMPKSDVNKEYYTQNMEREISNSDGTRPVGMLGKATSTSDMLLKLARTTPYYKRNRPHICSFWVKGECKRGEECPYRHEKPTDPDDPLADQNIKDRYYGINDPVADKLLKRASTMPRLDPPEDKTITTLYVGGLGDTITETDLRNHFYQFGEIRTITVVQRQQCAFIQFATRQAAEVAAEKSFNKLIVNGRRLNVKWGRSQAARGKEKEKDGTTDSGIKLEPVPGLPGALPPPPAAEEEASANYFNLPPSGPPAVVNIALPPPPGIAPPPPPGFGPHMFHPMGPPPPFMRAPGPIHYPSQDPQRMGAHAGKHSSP
# Chain of UniProt Q5VTB9 (Q5VTB9 whole entry, looked up): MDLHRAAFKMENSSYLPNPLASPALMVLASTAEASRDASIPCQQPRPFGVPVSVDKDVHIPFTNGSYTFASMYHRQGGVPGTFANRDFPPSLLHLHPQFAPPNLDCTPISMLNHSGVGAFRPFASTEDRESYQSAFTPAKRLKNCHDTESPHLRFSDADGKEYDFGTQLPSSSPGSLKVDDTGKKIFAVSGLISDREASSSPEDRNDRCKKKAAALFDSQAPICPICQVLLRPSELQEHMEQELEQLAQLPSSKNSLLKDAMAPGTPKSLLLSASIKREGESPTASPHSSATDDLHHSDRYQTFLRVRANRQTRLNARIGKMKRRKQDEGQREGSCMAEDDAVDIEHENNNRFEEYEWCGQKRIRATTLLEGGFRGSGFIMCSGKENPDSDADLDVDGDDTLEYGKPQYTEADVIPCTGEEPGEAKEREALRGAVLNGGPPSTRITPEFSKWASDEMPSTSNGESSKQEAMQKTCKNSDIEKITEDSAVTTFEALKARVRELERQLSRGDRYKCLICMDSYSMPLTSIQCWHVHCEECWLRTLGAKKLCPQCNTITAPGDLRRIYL
# Chain of UniProt P05543 (P05543 whole entry, looked up): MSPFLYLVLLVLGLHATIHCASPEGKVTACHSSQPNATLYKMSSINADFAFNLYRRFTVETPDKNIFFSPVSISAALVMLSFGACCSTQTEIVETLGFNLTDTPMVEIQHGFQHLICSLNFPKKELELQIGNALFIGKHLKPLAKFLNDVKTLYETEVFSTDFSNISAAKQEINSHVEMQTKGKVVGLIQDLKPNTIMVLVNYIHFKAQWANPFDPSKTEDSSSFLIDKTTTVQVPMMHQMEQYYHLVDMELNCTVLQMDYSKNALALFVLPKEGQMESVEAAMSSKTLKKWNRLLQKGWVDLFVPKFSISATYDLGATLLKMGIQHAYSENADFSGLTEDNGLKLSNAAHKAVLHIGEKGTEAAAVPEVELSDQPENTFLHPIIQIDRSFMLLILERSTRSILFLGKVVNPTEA
# Chain of UniProt Q9HB90 (Q9HB90 whole entry, looked up): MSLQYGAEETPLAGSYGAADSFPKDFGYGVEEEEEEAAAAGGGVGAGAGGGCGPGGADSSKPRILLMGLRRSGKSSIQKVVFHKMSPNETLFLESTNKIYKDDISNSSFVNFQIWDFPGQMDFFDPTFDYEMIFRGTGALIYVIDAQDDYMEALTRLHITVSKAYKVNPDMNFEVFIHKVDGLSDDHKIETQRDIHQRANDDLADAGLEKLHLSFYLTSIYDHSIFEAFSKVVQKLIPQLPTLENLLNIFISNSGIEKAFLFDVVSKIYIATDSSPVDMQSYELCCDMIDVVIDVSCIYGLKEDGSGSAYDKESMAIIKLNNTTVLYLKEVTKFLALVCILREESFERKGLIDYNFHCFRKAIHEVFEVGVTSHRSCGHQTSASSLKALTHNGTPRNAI
# Chain of UniProt Q8TDY2 (Q8TDY2 whole entry, looked up): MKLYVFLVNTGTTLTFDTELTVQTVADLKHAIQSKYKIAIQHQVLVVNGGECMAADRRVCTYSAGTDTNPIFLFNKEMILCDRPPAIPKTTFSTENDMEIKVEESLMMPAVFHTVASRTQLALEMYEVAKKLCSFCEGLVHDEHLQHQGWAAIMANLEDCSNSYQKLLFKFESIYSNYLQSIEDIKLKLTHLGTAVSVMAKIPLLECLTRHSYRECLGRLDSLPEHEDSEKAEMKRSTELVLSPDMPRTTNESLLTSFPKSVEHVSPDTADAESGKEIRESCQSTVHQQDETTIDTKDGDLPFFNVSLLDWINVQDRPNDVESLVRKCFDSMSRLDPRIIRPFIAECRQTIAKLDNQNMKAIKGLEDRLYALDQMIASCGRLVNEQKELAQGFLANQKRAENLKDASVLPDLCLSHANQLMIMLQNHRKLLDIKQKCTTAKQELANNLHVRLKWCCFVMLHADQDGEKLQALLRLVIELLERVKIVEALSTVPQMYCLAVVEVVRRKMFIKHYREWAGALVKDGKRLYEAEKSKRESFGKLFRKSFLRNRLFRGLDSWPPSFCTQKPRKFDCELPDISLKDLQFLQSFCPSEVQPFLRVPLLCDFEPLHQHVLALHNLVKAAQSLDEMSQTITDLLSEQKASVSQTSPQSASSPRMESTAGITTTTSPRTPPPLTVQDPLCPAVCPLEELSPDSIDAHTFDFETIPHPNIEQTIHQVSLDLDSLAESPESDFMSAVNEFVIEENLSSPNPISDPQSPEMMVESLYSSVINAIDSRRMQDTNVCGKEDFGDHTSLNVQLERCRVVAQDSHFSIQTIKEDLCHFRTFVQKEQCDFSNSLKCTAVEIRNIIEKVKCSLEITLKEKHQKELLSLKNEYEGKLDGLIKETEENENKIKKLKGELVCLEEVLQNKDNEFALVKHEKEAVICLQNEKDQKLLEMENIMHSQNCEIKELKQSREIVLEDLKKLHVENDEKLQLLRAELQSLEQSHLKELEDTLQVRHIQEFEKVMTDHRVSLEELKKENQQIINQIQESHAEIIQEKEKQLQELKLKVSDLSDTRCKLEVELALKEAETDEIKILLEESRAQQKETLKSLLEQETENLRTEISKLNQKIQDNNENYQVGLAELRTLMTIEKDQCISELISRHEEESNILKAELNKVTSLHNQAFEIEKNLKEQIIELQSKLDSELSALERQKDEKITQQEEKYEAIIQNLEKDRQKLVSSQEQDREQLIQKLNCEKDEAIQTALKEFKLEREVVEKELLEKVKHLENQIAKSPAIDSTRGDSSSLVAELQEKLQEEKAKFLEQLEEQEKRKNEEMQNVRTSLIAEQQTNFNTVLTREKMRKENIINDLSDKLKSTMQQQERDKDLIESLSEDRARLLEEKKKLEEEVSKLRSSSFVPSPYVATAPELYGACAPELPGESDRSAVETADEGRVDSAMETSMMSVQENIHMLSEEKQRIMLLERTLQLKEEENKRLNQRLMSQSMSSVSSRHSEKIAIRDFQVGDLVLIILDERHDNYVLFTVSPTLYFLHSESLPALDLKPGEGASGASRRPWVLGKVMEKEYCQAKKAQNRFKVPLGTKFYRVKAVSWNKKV
# Chain of UniProt O75116 (O75116 whole entry, looked up): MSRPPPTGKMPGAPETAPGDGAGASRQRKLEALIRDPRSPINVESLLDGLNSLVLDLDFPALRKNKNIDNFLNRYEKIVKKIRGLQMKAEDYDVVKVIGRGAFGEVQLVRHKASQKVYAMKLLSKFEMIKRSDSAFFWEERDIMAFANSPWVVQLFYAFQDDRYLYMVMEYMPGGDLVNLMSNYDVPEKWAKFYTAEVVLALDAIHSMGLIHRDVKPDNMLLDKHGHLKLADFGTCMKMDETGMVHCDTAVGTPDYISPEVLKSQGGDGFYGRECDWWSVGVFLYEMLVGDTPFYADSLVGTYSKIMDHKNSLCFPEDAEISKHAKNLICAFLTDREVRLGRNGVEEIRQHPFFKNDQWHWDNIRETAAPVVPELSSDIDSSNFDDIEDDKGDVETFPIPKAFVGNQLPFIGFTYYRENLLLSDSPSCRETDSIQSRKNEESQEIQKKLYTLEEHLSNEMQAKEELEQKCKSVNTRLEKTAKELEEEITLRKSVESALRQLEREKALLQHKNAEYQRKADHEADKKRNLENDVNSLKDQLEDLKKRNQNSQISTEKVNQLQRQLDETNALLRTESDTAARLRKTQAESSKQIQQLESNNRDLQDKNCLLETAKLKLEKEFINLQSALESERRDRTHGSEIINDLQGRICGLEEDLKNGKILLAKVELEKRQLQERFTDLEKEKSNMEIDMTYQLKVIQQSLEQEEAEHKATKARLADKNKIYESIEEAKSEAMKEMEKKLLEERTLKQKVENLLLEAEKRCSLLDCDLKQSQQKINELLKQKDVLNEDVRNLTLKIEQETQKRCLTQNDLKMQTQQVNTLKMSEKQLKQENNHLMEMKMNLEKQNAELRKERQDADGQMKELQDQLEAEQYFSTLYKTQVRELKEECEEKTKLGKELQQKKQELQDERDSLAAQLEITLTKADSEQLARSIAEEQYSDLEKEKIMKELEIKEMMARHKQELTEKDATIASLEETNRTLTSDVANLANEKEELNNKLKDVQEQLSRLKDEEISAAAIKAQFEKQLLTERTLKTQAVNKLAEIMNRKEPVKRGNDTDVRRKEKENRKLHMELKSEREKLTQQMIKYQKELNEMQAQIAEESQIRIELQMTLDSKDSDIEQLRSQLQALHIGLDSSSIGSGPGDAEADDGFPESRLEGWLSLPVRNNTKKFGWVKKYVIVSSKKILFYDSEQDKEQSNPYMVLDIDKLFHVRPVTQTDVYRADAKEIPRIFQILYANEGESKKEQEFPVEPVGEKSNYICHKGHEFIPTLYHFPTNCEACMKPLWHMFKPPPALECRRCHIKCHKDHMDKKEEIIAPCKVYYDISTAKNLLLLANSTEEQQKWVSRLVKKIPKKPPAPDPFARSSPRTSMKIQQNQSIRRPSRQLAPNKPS
Target,log2 fold change [1],log2 fold change [2],log2 fold change [3],log2 fold change [4],log2 fold change (Nexturastat A),log2 fold change (vemurafenib),log2 fold change [5],log2 fold change [6],log2 fold change (givinostat),log2 fold change (barasertib),log2 fold change [7],log2 fold change (volasertib),log2 fold change [8],log2 fold change (epoxomicin),log2 fold change [9],log2 fold change [10],log2 fold change [11],log2 fold change (rosiglitazone),log2 fold change [12],log2 fold change [13]
SERPINA7 (UniProt P05543),-0.121,0.496,0.067,-0.021,0.086,-0.06,-0.271,-0.349,-0.043,-0.127,0.055,0.309,0.044,-0.68 (active),0.073,0.036,-0.123,-0.014,0.255,0.279
RNF220 (UniProt Q5VTB9),-0.01,-0.086,0.008,0.047,0.008,-0.001,-0.001,-0.023,0.038,0.016,-0.047,-0.114,0.085,-0.021,-0.045,-0.043,-0.03,0.002,-0.045,0.003
RRP12 (UniProt Q5JTH9),0.036,-0.012,0.094,-0.043,0.371,-0.087,-0.012,0.074,0.209,-0.018,0.246,0,0.029,0.054,-0.036,-0.057,-0.046,0.026,0.066,0.161
RSF1 (UniProt Q96T23),0.111,-0.112,-0.015,0.217,-0.091,0.119,0.052,0.029,0.084,0.095,-0.138,-0.358,0.012,0.165,-0.097,-0.098,0.141,0.006,-0.008,-0.109
RSRC1 (UniProt Q96IZ7),0.041,0.013,0.006,0.056,0.02,-0.046,0.004,-0.026,0.019,-0.031,0.01,0.056,-0.041,0.083,0.022,-0.021,-0.005,0.002,-0.01,-0.062
RPS2 (UniProt P15880),0.006,0.009,-0.075,-0.036,0.192,-0.116,-0.099,0.084,-0.011,-0.095,0.168,0.348,0.021,-0.191,0.045,0.119,-0.108,-0.092,0.195,0.086
RRAGC (UniProt Q9HB90),0.005,0.003,0.017,0.008,-0.07,-0.027,0.047,-0.048,0.052,-0.011,-0.009,-0.003,-0.051,-0.045,0.041,0,-0.024,0.05,-0.067,-0.177
RBM22 (UniProt Q9NW64),-0.049,0.031,-0.056,-0.014,0.052,0.003,-0.004,-0.038,0.018,-0.006,-0.027,-0.3 (active),0.002,-0.009,-0.018,0.061,-0.058,0.005,0.011,-0.003
RBM8A (UniProt Q9Y5S9),-0.025,-0.024,-0.02,0.075,-0.069,0.024,-0.001,0.04,-0.032,0.043,-0.051,-0.041,0.038,0.005,0.021,0.014,-0.037,-0.004,-0.035,0.065
ROCK2 (UniProt O75116),0.009,-0.044,-0.037,0.02,-0.004,0.034,-0.005,-0.06,0.055,0.027,-0.033,-0.139,-0.009,0.063,-0.028,-0.178,0.007,0.177,-0.02,-0.042
RAB3IL1 (UniProt Q8TBN0),0.005,0.002,0.008,0.02,-0.124,0.018,0.062,-0.025,-0.024,0.015,-0.018,-0.136,-0.001,-0.001,-0.014,-0.15,0.009,0.029,-0.035,0.013
"SART3, A0A499FI31",0.015,-0.05,-0.014,0.04,-0.043,0.023,0.072,-0.013,0.012,0.022,-0.235,-0.557 (active),0.061,0.065,-0.008,-0.017,0.017,0.038,-0.056,-0.211
RB1CC1 (UniProt Q8TDY2),-0.061,-0.005,0.025,-0.031,0.161,-0.022,-0.034,0.147,0.102,-0.008,0.051,-0.022,-0.086,0.063,-0.118,-0.07,-0.077,0.01,0.047,-0.116
RPS9 (UniProt P46781),0.039,0,-0.073,-0.016,0.104,-0.107,-0.066,0.087,0.038,-0.114,0.203,0.339,0.02,-0.24,0.025,0.088,-0.095,-0.078,0.174,0.146
SASH1 (UniProt O94885),0.046,-0.013,0.024,0.01,0.038,-0.043,0.097,-0.031,-0.063,0.071,-0.136,-0.308 (active),0.044,-0.075,-0.012,0.027,0.042,0.044,0.054,-0.29
RCC1 isoform 2 (UniProt P18754),0.197,-0.129,0.073,0.055,-0.027,0.13,0.104,0.111,0.087,0.053,-0.037,-0.063,0.044,0.118,-0.185,-0.02,0.168,0.053,-0.09,0.11
